PubChem BioAssay (NCI)
Compounds without any hit were thinned out: in the full panel of roughly 79,000, 15% have a hit. The source made the active and inactive calls. No stated cut-off is given here; in the data, active means growth inhibition above about 70%; inactive means the rest.

Tests used:
[1] = NCI Yeast Anticancer Drug Screen. Data for the rad50 strain (AID 155);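 further: 0% = growth of vehicle-only cultures of the same strain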; details: S. cerevisiae rad50 strain growth inhibition; at 50.0 µM; hits give high values
In short: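 Vehicle-treated cultures provide the reference for the growth inhibition reported for compound-exposed, repair-deficient yeast.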

[2] = NCI Yeast Anticancer Drug Screen. Data for the mec2-1 strain (AID 157); details: S. cerevisiae mec2-1 strain, at 50.0 µM, hits give high values
In short: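 Compounds were applied to mec2-1 yeast cells. Their growth was then compared with that of vehicle-treated cultures to give growth inhibition.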

[3] = NCI Yeast Anticancer Drug Screen. Data for the sgs1 mgt1 strain (AID 161);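 further: 0% = growth of cultures given vehicle only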; details: S. cerevisiae sgs1 mgt1 strain, at 50.0 µM, hits give high values
In short: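 This yeast growth screen uses a strain with defined DNA-repair lesions; compound-treated growth is compared with vehicle-treated growth.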

[4] = NCI Yeast Anticancer Drug Screen. Data for the cln2 rad14 strain (AID 165);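 further: 0% = growth equal to vehicle treated cultures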; details: S. cerevisiae cln2 rad14 strain, at 50.0 µM, hits give high values
In short: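 Strain: cln2 rad14 yeast, altered in cell cycle control and DNA damage repair. Read-out: growth inhibition vs vehicle.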

[5] = NCI Yeast Anticancer Drug Screen. Data for the bub3 strain (AID 167); details: S. cerevisiae bub3 mutant strain, at 50.0 µM, hits give high values
In short: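 Mutant yeast screening strain plus compound; vehicle-treated cultures serve as the 0% inhibition reference.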

[6] = NCI Yeast Anticancer Drug Screen. Data for the mlh1 rad18 strain (AID 175); details: S. cerevisiae mlh1 rad18 strain growth inhibition; at 50.0 µM; hits give high values
In short: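 A repair-deficient yeast strain is exposed to test compound, and growth is scored relative to vehicle-treated controls.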

Measured: growth inhibition

CC1(CO)CSC(Nc2ccc(F)cc2)=N1 (configuration not stated)
inactive: [1] -7.4% | [2] -11.1% | [3] 14.8% | [4] 14.8% | [5] 2.4% | [6] 3.35%

CC1=C(C(=O)NNC(=O)c2ccccc2)CC(C(=O)NNC(=O)c2ccccc2)=C(C)N1
inactive: [1] -24.3% | [2] 14.5% | [3] 1.85% | [4] -34.6% | [5] -13.2% | [6] -28.6%

CCOC(=O)C1=NN(c2ccc(C)cc2)C2=CC(C)=NN(C)C(=S)N21
inactive: [1] -18.1% | [2] -7.3% | [3] -21.8% | [4] -13.6% | [5] 7.1% | [6] -49.3%

CN(C)c1cccc(/C=C(\C#N)c2ccccc2)c1
inactive: [1] 2.85% | [2] 13.8% | [3] 35.5% | [4] 28.8% | [5] 54.1% | [6] 15.2%

CC(=S)N/C=C/c1c(C(=O)O)cc([N+](=O)[O-])cc1[N+](=O)[O-]
inactive: [1] -16.9% | [2] -27.7% | [3] 4.55% | [4] -12.8% | [5] -18.9% | [6] 4.7%

COC(=O)c1cc(-c2cccc3ccccc23)[nH]c(=O)c1C#N
inactive: [1] 8.85% | [2] 0.35% | [3] 17.6% | [4] 18.7% | [5] -6.6% | [6] 21.9%

Cc1ccc(N2C(=O)c3ccccc3NC2(C)CCl)cc1 (configuration not stated)
inactive: [1] 4.55% | [2] -9.25% | [3] 10.9% | [4] -3.7% | [5] 33.1% | [6] 1.3%

Cc1ncc([N+](=O)[O-])n1CCN(C)CCCCn1ccnc1[N+](=O)[O-]
inactive: [1] -0.3% | [2] -1.2% | [3] -5% | [4] -3.75% | [5] 7.7% | [6] -57.9%

CC(=O)n1ccc(=O)[nH]c1=O
inactive: [1] 8.9% | [2] 0.2% | [3] 0.45% | [4] -38.8% | [5] -11.9% | [6] 16.4%

Cc1ccc(C(=O)/C=C\c2ccc(Cl)c(Cl)c2)cc1
inactive: [1] -14.9% | [2] -5.8% | [3] 23.3% | [4] -5.5% | [5] 35.7% | [6] 5.6%

Cc1cc([N+](=O)[O-])ccc1N=NC(=O)NNc1ccc([N+](=O)[O-])cc1C
inactive: [1] -0.45% | [2] 5.1% | [3] 8.35% | [4] -33.1% | [5] 4.15% | [6] 23.2%

CC1CCC(C(C)C)C2(C1)OC(CCl)CS2 (configuration not stated)
inactive: [1] -0.35% | [2] 14.7% | [3] 7.8% | [4] -18.1% | [5] 26.9% | [6] 1.95%

C1CC(CCN2CCOCC2)CCN1
inactive: [1] -16.4% | [2] -46.6% | [3] -17.3% | [4] 9.8% | [5] -2.7% | [6] -8.45%

O=C([O-])c1ccc(C(=O)[O-])cc1.O=C([O-])c1ccc(C(=O)[O-])cc1.[Mo+2].[Mo+2]
inactive: [1] -38.6% | [2] 18.1% | [3] 2.85% | [4] 9.1% | [5] -11.8% | [6] 16.6%

CC(C)(C#N)OC(=O)Nc1c(Cl)cccc1Cl
inactive: [1] 2.4% | [2] -23.2% | [3] 5.15% | [4] 3.6% | [5] 11.2% | [6] 6.5%

CC(C)CCc1n[nH]c(=O)n1/N=C\c1ccccc1
inactive: [1] -4.25% | [2] -9.35% | [3] -0.05% | [4] -10.6% | [5] 19.1% | [6] 26.6%

Cc1cccc(C)c1NC(=O)N1CCN(C)CC1
inactive: [1] 1.9% | [2] 14.3% | [3] -3.3% | [4] -75.8% | [5] -9.45% | [6] -18.6%

CCCCC(O)c1ccc[n+]([O-])c1 (configuration not stated)
inactive: [1] 4.3% | [2] -21% | [3] 0.6% | [4] 2.95% | [5] -3.4% | [6] 3.95%

NC(=O)N/N=C(/c1nc2ccc([N+](=O)[O-])cc2[nH]c1=O)C(O)c1ccco1 (configuration not stated)
inactive: [1] 5.35% | [2] -9.65% | [3] -11.1% | [4] 19.8% | [5] -19% | [6] 3.5%

CC(COc1ccccc1)OC=O (configuration not stated)
inactive: [1] 10.6% | [2] -2.65% | [3] 8.2% | [4] -24.4% | [5] -13.8% | [6] 8.65%

CCCC(N)S(=O)(=O)O (configuration not stated)
inactive: [1] -25.6% | [2] -10.6% | [3] -23.9% | [4] -14.1% | [5] 6.1% | [6] -11.2%

NC(=O)COc1ccc(Cl)cc1Cl
inactive: [1] 16.6% | [2] -0.5% | [3] 28.4% | [4] -0.4% | [5] 5.7% | [6] 20%

Oc1ccc(Br)cc1CNC1CCCCC1
inactive: [1] 58.5% | [2] 31.8% | [3] 61.1% | [4] -9.9% | [5] 27.1% | [6] 24.1%

OCC(O)c1ccc(Cl)cc1 (configuration not stated)
inactive: [1] -23% | [2] -17.6% | [3] -14.8% | [4] -14% | [5] -15.8% | [6] -0.3%

c1ccc2[nH]c(CN3CCCCC3)cc2c1
inactive: [1] 7.15% | [2] -10.1% | [3] -8.95% | [4] -18.8% | [5] -13.2% | [6] 11.8%

COc1ccc(-c2c(C#N)c(S)n(C3OC(COC(C)=O)C(OC(C)=O)C(OC(C)=O)C3OC(C)=O)c(=O)c2C#N)cc1 (configuration not stated)
inactive: [1] -18.1% | [2] -12.2% | [3] -6.3% | [4] -16.3% | [5] 16.4% | [6] 14%

COC(=O)C1CC(c2ccc(Cl)cc2)=NO1 (configuration not stated)
inactive: [1] 36.4% | [2] 8.25% | [3] 8.5% | [4] 5.3% | [5] 1.5% | [6] 47.1%

O=C1CCC2(c3ccccc3)Nc3ncccc3N12 (configuration not stated)
inactive: [1] 33% | [2] 2.8% | [3] 6.6% | [4] 3.85% | [5] 23% | [6] 27.8%

CC(C)(C)n1nnnc1N
inactive: [1] -8.55% | [2] -7.55% | [3] 6% | [4] -0.05% | [5] 11.1% | [6] -20.9%

Cn1c(=O)c2c(n(C)c1=O)[n+]([O-])c([N+]1([O-])CCOCC1)n2C
inactive: [1] -3.85% | [2] -6.3% | [3] -0.6% | [4] -24.9% | [5] -4.15% | [6] 3.2%

COc1ccc(CN2C(=O)C(=O)N(C)C2=O)c2ccccc12
inactive: [1] 36.9% | [2] 4.65% | [3] 13.8% | [4] 18.1% | [5] 18.5% | [6] 23.6%

O=S(=O)(Nc1cc(Cl)c(NS(=O)(=O)c2ccccc2)c(S(=O)(=O)c2ccccc2)c1Cl)c1ccccc1
active: [3] 73.5% | [4] 71.8%
inactive: [1] 58.2% | [2] 62.4% | [5] 65.3% | [6] 65%

CCCCCCCCCCCCCCCCC1=CC(=O)C=C(OC)C1=O
inactive: [1] 13.4% | [2] 1.45% | [3] 23.4% | [4] -36% | [5] -0.15% | [6] 15.6%

COc1cc2c(cc1OC)C(N)CC2=O (configuration not stated)
inactive: [1] 3.15% | [2] 1.4% | [3] -7.25% | [4] 3.65% | [5] 0.5% | [6] -75.3%

COC1CCC(C2=NC3CCCCC3SC2)CC1 (configuration not stated)
inactive: [1] 13.6% | [2] 18.8% | [3] 21.5% | [4] -10.6% | [5] 54.8% | [6] 31.7%

Cc1ccc(F)c2[nH]c(-c3ccccc3)cc(=O)c12
inactive: [1] 14.9% | [2] 3.45% | [3] -1.2% | [4] -5.95% | [5] 8% | [6] 12%

COc1ccc(CCN(C)C(c2ccccc2)c2ccccc2)cc1OC
inactive: [1] -2.8% | [2] -6.65% | [3] 10.9% | [4] 3.75% | [5] 4.75% | [6] 3.3%

Cc1ccc(S(=O)(=O)Nc2nnc(CC(C)C)s2)cc1
inactive: [1] 36.2% | [2] -6.45% | [3] 35.2% | [4] 28.1% | [5] 40.9% | [6] 35.9%

Cn1c(=O)c(C#N)c2n(C)c3ccccc3n2c1=O
inactive: [1] 64.8% | [2] 17.4% | [3] 13.8% | [4] 2.25% | [5] -36.1% | [6] -0.15%

CC(C)(C[NH-])C[NH-].[Cl][Pt+2][Cl]
inactive: [1] -22.3% | [2] 13.3% | [3] 20.2% | [4] 18.6% | [5] 16.6%
active: [6] 87.7%

Cc1ccc(S(=O)(=O)OCC2C(COS(=O)(=O)c3ccc(C)cc3)C3C4C5C2C2C3C4C52)cc1 (configuration not stated)
inactive: [1] -15.9% | [2] -0.3% | [3] 9.75% | [4] 13.8% | [5] -5.5% | [6] -21.5%

COc1ccccc1-n1c(C)nc2c(cnn2CN2CCCCC2)c1=O
inactive: [1] 0.85% | [2] -6.4% | [3] 12.3% | [4] -0.7% | [5] 0.95% | [6] 12%
